The conditions of experiment [1]: Ebola virus entry assay, green fluorescence channel.
For experiment [2] the following is noted: Ebola virus entry assay, blue channel fluorescence.
For experiment [3] the following is noted: Ebola virus entry assay, ratio channel.
The conditions of experiment [4]: Ebola virus entry assay, reporter ratio channel; Channel type: primary.

For 26 molecules, efficacy, AC50 and outcome results are on record in PubChem BioAssay (NCATS).

Unmarked numbers belong to inactive results. For some assays here: Entries with a potency or affinity are not part of this list. Active and inactive are the calls of the source. No rule for the calls is given here.
For efficacy in this document: 0% is about no effect.

By AC50 is commonly meant the concentration giving half of the maximal activity seen. Regarding `CN1CCC(=C2c3ccccc3Sc3ccccc32)CC1`, the efficacy in experiment [1] was 61.5%. Also, the AC50 was 8.91 µM (active) in experiment [2], 5.01 µM (active) in experiment [3] and 5.01 µM (active) in experiment [4].

In the case of `CCC1(c2cccc(O)c2)CCCCN(C)C1` (centres undefined), the efficacy in experiment [1] is 34.9%. The values for the AC50 in experiment [2] and in experiment [4] were 20 µM (active) and 39.8 µM (active), respectively. Further, the outcome in experiment [3] was inactive.

For `CN(C)CCN(Cc1ccc(Cl)cc1)c1ccccn1`, the efficacy in experiment [1] is 58.3%. Further, the results for the AC50 in experiment [2], in experiment [3] and in experiment [4] were 17.8 µM (active), 14.1 µM (active) and 14.1 µM (active), respectively.

In the case of `CCCCCCCCCCCC[N+](C)(C)CCOc1ccccc1`, the efficacy in experiment [1] was -194%. The values for the AC50 in experiment [2], in experiment [3] and in experiment [4] were 39.8 µM (active), 25.1 µM (active) and 25.1 µM (active), respectively.

For `CCCOC(C(=O)OC1CCN(C)CC1)(c1ccccc1)c1ccccc1`, in experiment [1], the efficacy was 30.9%. Besides, the AC50 is 7.94 µM (active) in experiment [2], 7.08 µM (active) in experiment [3] and 7.08 µM (active) in experiment [4].

With `CC[C@H](O)C(C[C@H](C)N(C)C)(c1ccccc1)c1ccccc1`, the efficacy in experiment [1] is 49.4%. The AC50 in experiment [2] was 11.2 µM (active); in experiment [3] it was 8.91 µM (active); in experiment [4], 8.91 µM (active).

Regarding `Nc1c2c(nc3ccccc13)CCCC2`, in experiment [1], the efficacy is 49.8%. For the same molecule, the AC50 in experiment [2], in experiment [3] and in experiment [4] was 31.6 µM (active) throughout.

For `CN(C)CCCN1c2ccccc2Sc2ccccc21`, the efficacy in experiment [1] is 62.9%. Further, the figures for the AC50 in experiment [2], in experiment [3] and in experiment [4] were 5.62 µM (active), 5.01 µM (active) and 5.01 µM (active), respectively.

Take `CN1C(=O)[C@@H](NC(=O)c2cc3ccccc3[nH]2)N=C(c2ccccc2)c2ccccc21`: the efficacy in experiment [1] was -160%. For the same molecule, the AC50 in experiment [2] is 39.8 µM (active). In addition, the outcome in experiment [3] and in experiment [4] was inactive.

With `CN(C)c1ccc(C(=C2C=CC(=[N+](C)C)C=C2)c2ccccc2)cc1`, in experiment [1], the efficacy was -236%. Further, the AC50 in experiment [2] is 0.891 µM (active); in experiment [3] it was 0.708 µM (active); in experiment [4], 0.708 µM (active).

As for `O=C(CN1CCN(Cc2ccc3c(c2)OCO3)CC1)N1c2ccccc2Sc2ccccc21`, in experiment [1], the efficacy was 86.4%. The AC50 in experiment [2] was 39.8 µM (active); in experiment [3], 25.1 µM (active); in experiment [4], 25.1 µM (active).

Turning to `CCN(CC)Cc1nccn1-c1ccc([N+](=O)[O-])cc1C(=O)c1ccccc1Cl`, the efficacy in experiment [1] is 96.4%. Further, the AC50 in experiment [2] and in experiment [4] was 39.8 µM (active) in each case. In experiment [3], the outcome was inactive.

Regarding `O=C(CCN1CCN2CCCC2C1)N1c2ccccc2Sc2ccc(Cl)cc21` (centres undefined), in experiment [1], the efficacy was 163%. Also, the AC50 in experiment [2] was 11.2 µM (active); in experiment [3] it was 10 µM (active); in experiment [4] it was 10 µM (active).

Regarding `C=C1c2cccc(O)c2C(O)=C2C(=O)[C@]3(O)C(O)=C(C(N)=O)C(=O)[C@@H](N(C)C)[C@@H]3[C@@H](O)[C@H]12`, the efficacy in experiment [1] is 38.3%. Besides, the AC50 in experiment [2] was 7.08 µM (active); in experiment [3], 6.31 µM (active); in experiment [4], 6.31 µM (active).

For the molecule `O=C(CCCN1CC=C(n2c(=O)[nH]c3ccccc32)CC1)c1ccc(F)cc1`, the efficacy in experiment [1] was 51%. Further, the AC50 in experiment [2], in experiment [3] and in experiment [4] was 17.8 µM (active) in each case.

Consider `COC(=O)[C@H]1[C@H]2C[C@@H]3c4[nH]c5cc(OC)ccc5c4CCN3C[C@H]2C[C@@H](OC(=O)COc2ccc(OC)cc2)[C@@H]1OC`, for which the efficacy in experiment [1] was 21%. For the same molecule, the figures for the AC50 in experiment [2], in experiment [3] and in experiment [4] were 22.4 µM (active), 25.1 µM (active) and 25.1 µM (active), respectively.

Regarding `Clc1ccc(CO/N=C(\Cn2ccnc2)c2ccc(Cl)cc2Cl)c(Cl)c1`, the efficacy in experiment [1] was -155%. Besides, the results for the AC50 in experiment [2] and in experiment [4] were 28.2 µM (active) and 31.6 µM (active), respectively. The outcome in experiment [3] was inactive.

On to `C[C@H]1[C@H]2CC[C@H]3[C@@H]4CC=C5C[C@@H](N(C)C)CC[C@]5(C)[C@H]4CC[C@]23CN1C`, for which, in experiment [1], the efficacy is 108%. The AC50 in experiment [2], in experiment [3] and in experiment [4] was 10 µM (active) each time.

As for `O=C1NC2CCCCN2C12CCN(CCCN1c3ccccc3CCc3ccc(Cl)cc31)CC2` (centres undefined), in experiment [1], the efficacy is -203%. In addition, the AC50 in experiment [2] was 4.47 µM (active); in experiment [3], 3.16 µM (active); in experiment [4], 3.16 µM (active).

`Cc1cc(C2CCCCC2)n(O)c(=O)c1`: in experiment [1], the efficacy is 53.2%. In addition, the AC50 in experiment [2] and in experiment [4] was 39.8 µM (active) in each case. Besides, in experiment [3], the result was inactive.

As to `Clc1ccc(Cn2c(CN3CCCC3)nc3ccccc32)cc1`, in experiment [1], the efficacy is 99.2%. Also, the AC50 is 28.2 µM (active) in experiment [2], 22.4 µM (active) in experiment [3] and 22.4 µM (active) in experiment [4].

Turning to `CN1CCC(Nc2ncc3ncnc(Nc4ccc(F)c(Cl)c4)c3n2)CC1`, the efficacy in experiment [1] is 97.2%. Besides, the molecule was classed as inactive in experiment [2], in experiment [3] and in experiment [4].

For `COC(=O)C1=C(C)NC(C)=C(C(=O)OCCCN2CCC(c3ccccc3)(c3ccccc3)CC2)C1c1cccc([N+](=O)[O-])c1` (centres undefined), the efficacy in experiment [1] is -179%. Also, the AC50 in experiment [2] is 2.82 µM (active); in experiment [3], 2.51 µM (active); in experiment [4] it was 2.51 µM (active).

Take `CCN(CC)CCOCCOC(=O)C1(c2ccccc2)CCCC1`: in experiment [1], the efficacy is 62.4%. The AC50 in experiment [2], in experiment [3] and in experiment [4] was 10 µM (active) each time.

`CCN(CC)CCOc1ccc(/C(=C(\Cl)c2ccccc2)c2ccccc2)cc1`: the efficacy in experiment [1] was -182%. The values for the half-maximal activity concentration (AC50) in experiment [2], in experiment [3] and in experiment [4] were 1.58 µM (active), 1.26 µM (active) and 1.26 µM (active), respectively.

On to `CC1(C)[C@H](C(=O)O)N2C(=O)C[C@H]2S1(=O)=O`, for which, in experiment [1], the efficacy was 90.1%. Besides, the AC50 in experiment [2] is 15.8 µM (active); in experiment [3], 11.2 µM (active); in experiment [4], 11.2 µM (active).
